Test results from PubChem BioAssay AID1159580 (chemical genetic matrix, 2015).
Out of some 5,500 compounds screened, about 2,000 (36%) were called active. Inconclusive results (about 18%) are left out. Rule as the data show it: active = normalized growth mostly below about 0.91 (no sharp cut-off); inconclusive = no clear call, values can overlap the other calls; inactive = mostly above about 0.92. Some of the results follow.

Assay: chemical genetic growth profiling, strain panel (AID 1159580);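 also: tested at 20 µM; growth read once vehicle control cultures reached saturation at 30 °C; 1 = growth at the plate median or of vehicle wells; lower values mean less growth of the strain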
Conditions: growth OD
[1] = S. cerevisiae deletion strains, locus YDL101C, strain DUN1, stronger effect = lower value
[2] = S. cerevisiae deletion strains, locus YHR030C, strain SLT2, stronger effect = lower value
[3] = S. cerevisiae deletion strains, locus YAL013W, strain DEP1, stronger effect = lower value
[4] = S. cerevisiae deletion strains, locus YBR229C, strain ROT2, stronger effect = lower value
[5] = S. cerevisiae deletion strains, locus YDR150W, strain NUM1, stronger effect = lower value
[6] = S. cerevisiae deletion strains, locus YEL061C, strain CIN8, stronger effect = lower value
[7] = S. cerevisiae deletion strains, locus YGR078C, strain PAC10, stronger effect = lower value
[8] = S. cerevisiae deletion strains, locus YHR087W, strain rtc3, stronger effect = lower value
[9] = S. cerevisiae deletion strains, locus YJR043C, strain POL32, stronger effect = lower value
[10] = S. cerevisiae deletion strains, locus YJR075W, strain HOC1, stronger effect = lower value
[11] = S. cerevisiae deletion strains, locus YLR039C, strain RIC1, stronger effect = lower value
[12] = S. cerevisiae deletion strains, locus YLR058C, strain SHM2 (second series), stronger effect = lower value
[13] = S. cerevisiae deletion strains, locus YLR085C, strain ARP6, stronger effect = lower value
[14] = S. cerevisiae deletion strains, locus YLR262C, strain YPT6, stronger effect = lower value
[15] = S. cerevisiae deletion strains, locus YML094W, strain GIM5, stronger effect = lower value
[16] = S. cerevisiae deletion strains, locus YMR219W, strain ESC1, stronger effect = lower value
[17] = S. cerevisiae deletion strains, locus YMR263W, strain SAP30, stronger effect = lower value
[18] = S. cerevisiae deletion strains, locus YMR307W, strain GAS1, stronger effect = lower value
[19] = S. cerevisiae deletion strains, locus YNL153C, strain GIM3, stronger effect = lower value
[20] = S. cerevisiae deletion strains, locus YNL298W, strain CLA4 (second series), stronger effect = lower value
[21] = S. cerevisiae deletion strains, locus YNL322C, strain KRE1, stronger effect = lower value
[22] = S. cerevisiae deletion strains, locus YNR030W, strain Alg12, stronger effect = lower value
[23] = S. cerevisiae deletion strains, locus YPL055C, strain LGE1, stronger effect = lower value
[24] = S. cerevisiae deletion strains, locus YPL241C, strain CIN2, stronger effect = lower value
[25] = S. cerevisiae deletion strains, locus YPR135W, strain CTF4, stronger effect = lower value

Measured: normalized growth

Cc1ccccc1C(=O)N1CCc2c([nH]c3ccccc23)C1C(F)(F)F (configuration not stated)
active: S. cerevisiae deletion strains, locus YLR113W, strain HOG1, stronger effect = lower value 0.799 | S. cerevisiae deletion strains, locus YPL256C, strain CLN2, stronger effect = lower value 0.815
inactive: S. cerevisiae deletion strains, locus YAR019C, strain CDC15, stronger effect = lower value 0.982 | S. cerevisiae deletion strains, locus YBL105C, strain PKC1, stronger effect = lower value 0.985 | S. cerevisiae deletion strains, locus YBR135W, strain CKS1, stronger effect = lower value 0.986 | S. cerevisiae deletion strains, locus YBR136W, strain MEC1, stronger effect = lower value 0.968 | S. cerevisiae deletion strains, locus YBR160W, strain CDC28, stronger effect = lower value 0.988 | S. cerevisiae deletion strains, locus YDL017W, strain CDC7, stronger effect = lower value 0.989 | S. cerevisiae deletion strains, locus YDL028C, strain MPS1, stronger effect = lower value 0.979 | [1] 0.978 | S. cerevisiae deletion strains, locus YDL108W, strain KIN28, stronger effect = lower value 0.98 | S. cerevisiae deletion strains, locus YDL132W, strain cdc53, stronger effect = lower value 0.988 | S. cerevisiae deletion strains, locus YDL214C, strain PRR2, stronger effect = lower value 0.938 | S. cerevisiae deletion strains, locus YDR052C, strain DBF4, stronger effect = lower value 0.989 | S. cerevisiae deletion strains, locus YDR054C, strain cdc34, stronger effect = lower value 0.976 | S. cerevisiae deletion strains, locus YDR226W, strain ADK1, stronger effect = lower value 0.985 | S. cerevisiae deletion strains, locus YDR477W, strain SNF1, stronger effect = lower value 0.962 | S. cerevisiae deletion strains, locus YER123W, strain YCK3, stronger effect = lower value 0.9 | S. cerevisiae deletion strains, locus YER133W, strain GLC7, stronger effect = lower value 0.948 | S. cerevisiae deletion strains, locus YFL009W, strain cdc4, stronger effect = lower value 0.979 | S. cerevisiae deletion strains, locus YFL029C, strain CAK1, stronger effect = lower value 0.972 | S. cerevisiae deletion strains, locus YFR003C, strain YPI1, stronger effect = lower value 0.987 | S. cerevisiae deletion strains, locus YFR019W, strain FAB1, stronger effect = lower value 0.954 | S. cerevisiae deletion strains, locus YFR028C, strain CDC14, stronger effect = lower value 0.978 | S. cerevisiae deletion strains, locus YGR040W, strain KSS1, stronger effect = lower value 0.927 | S. cerevisiae deletion strains, locus YGR052W, strain FMP48, stronger effect = lower value 0.955 | S. cerevisiae deletion strains, locus YGR092W, strain DBF2, stronger effect = lower value 0.978 | [2] 0.881 | S. cerevisiae deletion strains, locus YHR079C, strain IRE1, stronger effect = lower value 0.878 | S. cerevisiae deletion strains, locus YHR082C, strain KSP1, stronger effect = lower value 0.927 | S. cerevisiae deletion strains, locus YHR205W, strain SCH9, stronger effect = lower value 0.83 | S. cerevisiae deletion strains, locus YIL147C, strain SLN1, stronger effect = lower value 0.976 | S. cerevisiae deletion strains, locus YJL095W, strain BCK1, stronger effect = lower value 0.908 | S. cerevisiae deletion strains, locus YJL128C, strain PBS2, stronger effect = lower value 0.927 | S. cerevisiae deletion strains, locus YJL157C, strain FAR1, stronger effect = lower value 0.976 | S. cerevisiae deletion strains, locus YJR016C, strain ILV3, stronger effect = lower value 0.989 | S. cerevisiae deletion strains, locus YJR066W, strain TOR1 (second series), stronger effect = lower value 0.934 | S. cerevisiae deletion strains, locus YJR066W, strain TOR1, stronger effect = lower value 0.943 | S. cerevisiae deletion strains, locus YKL048C, strain ELM1, stronger effect = lower value 0.977 | S. cerevisiae deletion strains, locus YKL067W, strain YNK1, stronger effect = lower value 0.95 | S. cerevisiae deletion strains, locus YKL101W, strain HSL1, stronger effect = lower value 0.909 | S. cerevisiae deletion strains, locus YKL193C, strain SDS22, stronger effect = lower value 0.99 | S. cerevisiae deletion strains, locus YKL203C, strain TOR2, stronger effect = lower value 1.01 | S. cerevisiae deletion strains, locus YLR133W, strain CKI1, stronger effect = lower value 0.929 | S. cerevisiae deletion strains, locus YLR403W, strain SFP1, stronger effect = lower value 0.93 | S. cerevisiae deletion strains, locus YML070W, strain DAK1, stronger effect = lower value 0.905 | S. cerevisiae deletion strains, locus YMR001C, strain CDC5, stronger effect = lower value 0.97 | S. cerevisiae deletion strains, locus YMR205C, strain PFK2 (second series), stronger effect = lower value 0.945 | S. cerevisiae deletion strains, locus YMR277W, strain FCP1, stronger effect = lower value 0.991 | S. cerevisiae deletion strains, locus YNL006W, strain LST8, stronger effect = lower value 1 | S. cerevisiae deletion strains, locus YNL020C, strain ARK1, stronger effect = lower value 0.95 | S. cerevisiae deletion strains, locus YNL161W, strain CBK1, stronger effect = lower value 0.996 | S. cerevisiae deletion strains, locus YNL183C, strain NPR1, stronger effect = lower value 0.894 | S. cerevisiae deletion strains, locus YNL207W, strain RIO2, stronger effect = lower value 0.982 | S. cerevisiae deletion strains, locus YNL222W, strain SSU72, stronger effect = lower value 0.991 | S. cerevisiae deletion strains, locus YNL307C, strain MCK1 (second series), stronger effect = lower value 0.936 | S. cerevisiae deletion strains, locus YOL078W, strain AVO1, stronger effect = lower value 0.991 | S. cerevisiae deletion strains, locus YOL136C, strain PFK27, stronger effect = lower value 0.906 | S. cerevisiae deletion strains, locus YOR061W, strain CKA2, stronger effect = lower value 0.953 | S. cerevisiae deletion strains, locus YOR119C, strain RIO1, stronger effect = lower value 0.985 | S. cerevisiae deletion strains, locus YOR231W, strain MKK1, stronger effect = lower value 0.891 | S. cerevisiae deletion strains, locus YOR329C, strain SCD5, stronger effect = lower value 0.985 | S. cerevisiae deletion strains, locus YPL031C, strain PHO85, stronger effect = lower value 0.963 | S. cerevisiae deletion strains, locus YPL153C, strain RAD53, stronger effect = lower value 0.943 | S. cerevisiae deletion strains, locus YPL204W, strain HRR25, stronger effect = lower value 0.945 | S. cerevisiae deletion strains, locus YPL209C, strain IPL1, stronger effect = lower value 0.986 | S. cerevisiae deletion strains, locus YPR025C, strain CCL1, stronger effect = lower value 0.989 | S. cerevisiae deletion strains, locus YPR106W, strain ISR1, stronger effect = lower value 0.965 | S. cerevisiae deletion strains, locus YPR111W, strain DBF20, stronger effect = lower value 0.966 | S. cerevisiae deletion strains, strain NNK1, stronger effect = lower value 0.967 | S. cerevisiae deletion strains, strain TSCII, stronger effect = lower value 0.988

O=C(O)COCC(=O)N1CCc2c([nH]c3ccccc23)C1C(F)(F)F (configuration not stated)
inactive: [3] 1.01 | [4] 0.998 | [1] 1.02 | S. cerevisiae deletion strains, locus YDL134C, strain PPH21, stronger effect = lower value 1.01 | [5] 0.949 | [6] 1.01 | [7] 1.03 | [2] 1.06 | [8] 1.01 | [9] 1.02 | [10] 1.06 | S. cerevisiae deletion strains, locus YKL190W, strain CNB1, stronger effect = lower value 1.03 | [11] 1.03 | [12] 1.02 | [14] 0.998 | [15] 1.04 | [16] 1 | [17] 0.954 | [18] 1.24 | [19] 1.01 | [20] 1.05 | [21] 1.02 | [22] 1.06 | [23] 0.961 | [24] 1.07 | [25] 1.05 | S. cerevisiae strains, strain wild type, stronger effect = lower value 1.02
active: [13] 1.33 [resistant]

O=C(CSc1ccc(C(F)(F)F)cn1)N1CCc2c([nH]c3ccccc23)C1C(F)(F)F (configuration not stated)
inactive: [3] 1 | [4] 0.995 | S. cerevisiae deletion strains, locus YCL061C, strain MRC1, stronger effect = lower value 1.01 | [1] 1 | [5] 1.02 | [6] 0.959 | [7] 0.984 | [2] 1.01 | [8] 0.974 | S. cerevisiae deletion strains, locus YJL187C, strain SWE1, stronger effect = lower value 1.02 | [9] 1.01 | [10] 0.965 | [11] 0.999 | [12] 1.01 | [13] 1 | [14] 0.982 | [15] 0.997 | [16] 1.01 | [17] 1.01 | [18] 0.935 | [19] 0.998 | [20] 1.01 | [21] 0.991 | [22] 0.916 | S. cerevisiae deletion strains, locus YOL006C, strain TOP1, stronger effect = lower value 1.08 | [23] 0.954 | [24] 0.936 | [25] 0.907
